Screening results from PubChem BioAssay.
The list is not random: actives were taken first. Their share in the collection is about 3.5%.
MITF primary = human MITF inhibition, primary screen. O75030. AlphaScreen MITF homodimerization, bead proximity signal. inhibition, % at 2.6 µM. 650,000 compounds, 0.91% hits. AID 1259374; in the data active = inhibition above about 50%;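 also: 0% = vehicle wells with protein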
FBW7 act = activators of human E3 ligase FBW7; Q969H0; AlphaScreen FBW7–phospho-cyclin E peptide binding, activator screen; normalized activity (activation), % at 26.1 µM; 650,000 compounds, 0.13% hits; AID 1259310; in the data active = normalized activity above about 1.9%;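 also: purified mutant Fbw7 with reduced substrate affinity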
TEAD-YAP inh = TEAD-YAP interaction inhibition. HEK-TIYL cells, TEAD-Gal4/YAP UAS-luciferase luminescence. inhibition, % at 9.12 µM. 640,000 compounds, 1.4% hits. AID 1259422; in the data active = inhibition above about 32%;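 also: 0% = median of test compound wells and 100% = reference inhibitor wells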
GPR151 activ = activators of human GPR151; AID 1508602; PathHunter beta-arrestin GPR151 cells, luminescence; 650,000 compounds, 1% hits; activation, % at 11.2 µM; in the data active = activation above about 4.9%;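 also: 0% = median of compound wells and 100% = cells with positive control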
Target sequence (Q8TDV0 whole entry, looked up): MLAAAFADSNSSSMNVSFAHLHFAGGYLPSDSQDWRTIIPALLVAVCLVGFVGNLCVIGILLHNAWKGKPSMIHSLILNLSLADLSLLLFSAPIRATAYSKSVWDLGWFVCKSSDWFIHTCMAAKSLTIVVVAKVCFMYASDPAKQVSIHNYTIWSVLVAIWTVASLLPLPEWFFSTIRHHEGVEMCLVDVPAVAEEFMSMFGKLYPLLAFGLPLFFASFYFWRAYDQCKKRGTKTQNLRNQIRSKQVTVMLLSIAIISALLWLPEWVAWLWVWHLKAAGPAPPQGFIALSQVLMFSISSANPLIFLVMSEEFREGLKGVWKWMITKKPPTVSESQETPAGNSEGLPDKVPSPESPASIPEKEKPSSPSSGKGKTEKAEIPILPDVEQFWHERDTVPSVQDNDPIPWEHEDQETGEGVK
Active calls of the source: *; ! = repeats disagree.

SMILES	MITF primary	FBW7 act	TEAD-YAP inh	GPR151 activ
CCN(CC)c1ccc(N=Cc2c(O)[nH]c(=O)[nH]c2=O)cc1	66*	0	15	-1
COc1cccc(CN2CCN(Cc3cccc(OC)c3)CC2)c1	7	0	-3	0
O=C1CC(=O)N(c2ccc(Br)cc2)C(=O)N1	-1	0	-4	-1
Cc1ccc(N2CCN(Cc3ccccc3[N+](=O)[O-])CC2)cc1	6	0	-10	0
Cc1cc2c(s1)N(CC(=O)N1CCCCC1)C(=O)CN=C2c1ccc(Cl)cc1	8	0	7	0
CCC(c1nnnn1C(C)(C)C)N1CCN(C)CC1 (stereo not given)	-10	0	10	1
CCOC(=O)C1C2NC(=S)N(c3ccc(Br)cc3)C1(C)Oc1ccc(OC)cc12 (stereo not given)	17	0	63*	-1
CN1CC=C(c2noc(CCC(=O)Nc3ccccc3Cl)n2)CC1	12	1	-8	-1
CCOC(=O)C1C2NC(=S)N(c3ccc(C)cc3)C1(C)Oc1c(Cl)cc(Cl)cc12 (stereo not given)	6	0	63*	0
CCOC(=O)C12OC1(c1ccc(CC)cc1)C(=O)c1ccccc1C2=O (stereo not given)	21	0	37*	0
Cc1ccccc1CN1CCN(C)CC1	-7	0	1	1
O=Cc1cn(Cc2cccc([N+](=O)[O-])c2)c2ccccc12	-4	-1	48*	-1
CCn1nc(-c2ccccc2)nc2c(=O)n(C)c(=O)nc1-2	5	-2	-32	-8
CN1/C(=C2\C=NN(C)P2(=S)N2CCOCC2)C(C)(C)c2ccccc21 (stereo not given)	9	0	10	1
Fc1ccccc1CN1CCN(Cc2ccc(Cl)cc2)CC1	50	0	2	1
COc1ccccc1-n1c(/C=C/c2ccc(N(C)C)cc2)nc2ccccc2c1=O	-16	2.3*	-12	0
CN(N=O)c1ccc(O)c(O)c1	77*	0	2	1
CCOc1ccc(N2C(=O)/C(=C/c3ccc(Br)o3)C(=O)NC2=S)cc1	79*	0	10	-2
O=C(c1ccccc1)C(CN1CCCC1)c1ccccc1 (stereo not given)	0	0	54*	0
O=C1NC(=S)NC(=O)C1=Cc1ccc(-c2ccc(C(=O)O)cc2)o1	63*	0	-1	-1
Cc1nc2ccc(NC(=O)CN3C4CCC3CC(O)(c3ccccn3)C4)cc2[nH]1 (stereo not given)	-5	0	13	-1
O=C1NC(=S)N(c2ccccc2F)C(=O)/C1=C\c1ccco1	72*	0	-8	0
O=C(CCl)Nc1ccccc1Cl	8	1	22	0
O=C1NN(c2ccccc2)C(=O)/C1=C/c1ccc(N(CCCl)CCCl)cc1	12	0	6	1
CN1C2CCC1/C(=C\c1cccnc1)C(=O)/C2=C/c1cccnc1	22	1	53*	0
SMILES	MITF primary	FBW7 act	TEAD-YAP inh	GPR151 activ
COCCNc1ccc(C(=O)N2CC3CC(C2)c2cccc(=O)n2C3)cc1[N+](=O)[O-] (stereo not given)	0	0	0	-2
COc1cccc(CN2CCN(C(C)C)CC2)c1	46	0	4	1
COc1[nH]c2ccccc2c1C=C(C#N)C#N	7	0	71*	1
O=C1NC(=S)N(c2ccccc2)C(=O)/C1=C\C=C\c1ccco1	75*	-1	-2	-1
Cc1ccc(C2=CCN(Cc3nnnn3C3CCCC3)CC2)o1	-1	0	6	1
COc1ccc(Sc2ccc(C=C3C(=O)NC(=O)NC3=O)o2)cc1	9	0	9	0
CC[n+]1c(/C=C/N(C)c2ccccc2)sc2ccc(OC)cc21	10	0	79*	0
CCOC(=O)C1=C(N)Oc2cc(O)ccc2C12C(=O)N1c3c(cccc32)C(C)CC1(C)C (stereo not given)	6	0	8	0
COc1ccc(OC)c(C2=NCC(=O)Nc3c2oc2ccc(Cl)cc32)c1	11	0	59*	3
CC1CCC(C(C)C)C(OC(=O)Cn2c(COc3ccccc3)[n+](C)c3ccccc32)C1 (stereo not given)	-11	0	37*	2
COc1cc(Br)c(CN2CCN(CCO)CC2)cc1OC	16	0	-5	-1
COc1ccc2[nH]c(C)c(CCNCc3nc4ccccc4s3)c2c1	29	0	25	-1
CC(C)N(C(=O)CCl)c1ccccc1	-2	0	33*	1
CCCCc1nc2ccccc2c(=O)n1-c1ccccc1O	12	0	11	-1
COc1ccc2c3c([nH]c2c1)C(C)=NCC3	27	0	24	0
C[C@H]1C(=O)O[C@@H]2CCN3CC=C(COC(=O)[C@](C)(O)[C@]1(C)O)[C@H]23	12	0	74*!	-4
O=c1cccc2n1CC1CC2CN(Cc2cc(O)ccc2[N+](=O)[O-])C1 (stereo not given)	-1	0	-1	3
CCN1CCN(Cc2ccccc2[N+](=O)[O-])CC1	44	0	-2	3
CCOc1cc(C(c2c(O)c3ccccc3oc2=O)c2c(O)c3ccccc3oc2=O)cc(Br)c1O	10	0	3	-1
CCN(CC)c1ccc(CNC(C)C(O)c2ccccc2)cc1 (stereo not given)	3	0	53*	-1
Cc1ccc(-n2c(/C=C/c3ccccc3Br)nc3ccccc3c2=O)cc1	-8	0	51*	0
COC1=CC(=O)O[C@@H](CCc2ccc3c(c2)OCO3)C1	21	0	12	2
C[CH2][Hg][S]c1ccccc1C(=O)O	-6	0	74*	4
CCOC(=O)C1C2NC(=S)N(c3ccc(Cl)cc3)C1(C)Oc1ccc(Br)cc12 (stereo not given)	19	0	54*	1
O=C1C=CC(=O)c2c(O)cccc21	108*	0	2	0
SMILES	MITF primary	FBW7 act	TEAD-YAP inh	GPR151 activ
Cc1cc(C)cc(CN2CCN(CC(C)(C)C)C(CCO)C2)c1 (stereo not given)	2	0	4	0
CCOC(=O)C1C2NC(=S)N(c3ccc(C)cc3)C1(C)Oc1ccc(OC)cc12 (stereo not given)	43	-1	2	0
O=C1NC(=O)N(Cc2ccco2)C(=O)/C1=C\c1ccc(-c2ccc(Cl)c(C(=O)O)c2)o1	21	-1	1	0
O=C1NC(=O)N(c2cccc3ccccc23)C(=O)/C1=C\c1ccco1	78*	0	-4	0
COc1cccc(CN2CCN(Cc3ccccc3)CC2)c1O	-2	0	-9	-1
O=C1NC(=S)NC(=O)C1=Cc1ccc(OCc2cccc(C(=O)O)c2)cc1	5	0	63*	-8
O=C(O)c1ccccc1C(=O)N1CCC2(CC1)OCc1cc(-c3ccco3)ccc1O2	-54	0	-6	0
